Source: PubChem BioAssay (National Center for Advancing Translational Sciences (NCATS))
Many of the other results were omitted from the sample, so hits are more common in it than they were.
Sm TGR inh: qHTS Assay for the Inhibitors of Schistosoma Mansoni Peroxiredoxins; AID 485364, 2010; Potency, µM (highest dose often 114 µM), most hits filed as inhibitors; purified TGR, DTNB reduction, TNB absorbance 405 nm; actives 3% (n = 360,000); further: nearly all actives have a fitted effect of over 60% in size
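First, TGR (20 nM dispensed) and NADPH were mixed with compound. Second, a 15 min room-temperature incubation followed. Third, further NADPH and then DTNB were added to start the reaction. Finally, TNB absorbance was monitored kinetically.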
CHX counter-1: Cycloheximide Counterscreen for Small Molecule Inhibitors of Shiga Toxin; max response, %; AID 2314, 2010; cell reporter, cycloheximide protein synthesis inhibition counterscreen; actives 12% (n = 300,000); in the data active means max response mostly above about 13%, no sharp cut-off; inactive means mostly below about 14%; further: read at 38.3 µM for the half of the compounds with a filed dose
TbPYK inhibitor: qHTS of Trypanosoma Brucei Inhibitors | TbPYK enzyme, Kinase-Glo Plus ATP luminescence, 45 min | Potency, µM (top dose mostly 76.8 µM), usual class: inhibitors | actives 0.12% (n = 410,000) | pyruvate kinase (Trypanosoma brucei), Q57TT1 | AID 624173, 2012; further: nearly all actives have a fitted effect of over 50% in size
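TbPYK + substrate in 50 mM TEA pH 7.2, 100 mM KCl, 10 mM MgCl2, 0.05% BSA, 0.01% Tween-20; cpd pinned; ADP 130 uM final; 45 min RT; Kinase-Glo Plus 10 min; luminescence endpoint.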
Shiga toxin inh: A qHTS for Small Molecule Inhibitors of Shiga Toxin; Vero cells, Shiga toxin protein synthesis inhibition reporter; inhibition, % at 38.7 µM; actives 9.2% (n = 290,000); AID 2315, 2010; in the data active means inhibition mostly above about 28%, no sharp cut-off; inactive means mostly below about 43%
FBPA Giardia inh: qHTS Assay for Inhibitors of Fructose-1,6-bisphosphate Aldolase from Giardia Lamblia. purified Giardia FBPA. actives 0.71% (n = 290,000). Potency, µM (titrated, usually from 59.6 µM), most hits filed as inhibitors. A8B2U2. AID 2451, 2010; further: nearly all actives have a fitted effect of over 55% in size
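40 nM FBPA preincubated 10 min at RT with compound (up to 57.5 uM final), then substrate plus GAPDH/TPI/NAD/arsenate coupling and diaphorase/resazurin added. Fluorescence read after 20 min at RT, 525/598 nm.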
LmPK inhibitor: qHTS Assay for Inhibitors of Leishmania Mexicana Pyruvate Kinase (LmPK); Potency, µM (titrated, usually from 57.5 µM), usual class: inhibitors; actives 0.37% (n = 290,000); Q27686; purified LmPK, Kinase-Glo ATP luminescence, 1 h
Target sequence (Q27686 whole entry, looked up): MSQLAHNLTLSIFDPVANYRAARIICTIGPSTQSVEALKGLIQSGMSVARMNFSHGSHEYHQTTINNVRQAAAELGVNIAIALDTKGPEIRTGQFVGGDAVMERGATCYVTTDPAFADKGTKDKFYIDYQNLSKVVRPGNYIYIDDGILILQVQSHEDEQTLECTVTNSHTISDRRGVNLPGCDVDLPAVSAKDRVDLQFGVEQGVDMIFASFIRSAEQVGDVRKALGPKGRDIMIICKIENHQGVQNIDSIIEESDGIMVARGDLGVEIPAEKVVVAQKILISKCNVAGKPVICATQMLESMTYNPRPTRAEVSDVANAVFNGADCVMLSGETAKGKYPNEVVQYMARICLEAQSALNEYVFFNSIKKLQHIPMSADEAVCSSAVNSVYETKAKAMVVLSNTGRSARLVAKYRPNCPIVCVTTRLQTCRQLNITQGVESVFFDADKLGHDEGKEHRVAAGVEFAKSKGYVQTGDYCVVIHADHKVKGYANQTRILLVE
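Pyruvate kinase activity monitored as ATP production (luciferase luminescence). Conditions: 0.1 nM enzyme, 0.5 mM PEP, 0.1 mM ADP, 1 h, RT; normalized against uninhibited and no-enzyme wells.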
CHX counter-2: Cycloheximide Counterscreen for Small Molecule Inhibitors of Shiga Toxin (Confirmatory); Cycloheximide counterscreen, protein synthesis reporter, Shiga toxin assay; actives 3% (n = 510); shares compounds with Shiga toxin inh; AID 2318, 2010; Potency, µM (series often up to 38.3 µM), actives largely listed as activators; calls by dose curve
Large screens that a line does not name were inactive (follow-up assays come after a bar, where shown). Unless noted, the call rests on the fitted dose curve; in most records, active means well fitted curve in the direction sought with a large enough effect; inconclusive means small, poorly fitted or top-dose-only effect, or another doubt; inactive means no such curve, though single readings can be large; an effect the other way counts as inactive or inconclusive.

CCc1ccccc1NC(=O)C1CCCN(c2nnc(-n3c(C)ccc3C)s2)C1 (stereo not drawn)	none (no result: CHX counter-1, Shiga toxin inh, FBPA Giardia inh, LmPK inhibitor)
CO[C@@H]1COC(=O)[C@H](C)NC(=O)C/C=C\[C@@H](C)[C@H](OC)COC(=O)[C@H](C)NC(=O)C/C=C\[C@H]1C	none (no result: Sm TGR inh, CHX counter-1, TbPYK inhibitor, Shiga toxin inh, LmPK inhibitor)
O=C(CSc1nnc(-c2ccccn2)o1)Nc1ccccc1C(F)(F)F	Shiga toxin inh 63.1 | CHX counter-2 inactive
O=C(O)c1ccn(Cn2cnc3ccccc32)n1	Shiga toxin inh 26.8 | CHX counter-2 inactive
COc1cccc(-c2noc(CCC(=O)NCCc3ccccc3)n2)c1	Shiga toxin inh 49.3 | CHX counter-2 inactive
CN1CCN(C(=O)c2ccc(-n3cccc3)cc2)CC1	Shiga toxin inh 31.8 | CHX counter-2 inactive
O=C(NCc1ccccc1Cl)C1CCN(S(=O)(=O)c2ccc3c(c2)CCCN3C(=O)C2CCC2)CC1	none (no result: CHX counter-1, Shiga toxin inh, FBPA Giardia inh, LmPK inhibitor)
CON(C)S(=O)(=O)c1cccc(C(=O)NC2CCSc3ccccc32)c1 (stereo not drawn)	Shiga toxin inh 76.9 | CHX counter-2 inactive
CC1=NOC(=O)/C1=C\c1ccc(-c2ccc(Cl)c(C(=O)O)c2)o1	none
COc1ccc(C2=NOC(C(=O)NC(C)C)C2)cc1 (stereo not drawn)	Shiga toxin inh 25.9 | CHX counter-2 inactive
CC1(c2ccccc2)NC(=O)N(NC(=O)COC(=O)c2cc(Br)ccc2O)C1=O (stereo not drawn)	none (no result: CHX counter-1, Shiga toxin inh, FBPA Giardia inh, LmPK inhibitor)
O=C(OCc1cncs1)c1ccccc1Cl	none
CC(C)=CCC/C(C)=C\COc1c2ccoc2cc2oc(=O)ccc12	none (no result: Sm TGR inh, CHX counter-1, TbPYK inhibitor, Shiga toxin inh, LmPK inhibitor)
CC1(C)OC(=O)C(=NNc2ccccc2)C(=O)O1	Shiga toxin inh 35.8 | CHX counter-2 inactive
COc1ccc(C(C)(C)C)cc1NC(=O)c1ccc2c(c1)SC1=NS(=O)(=O)CCN12	Shiga toxin inh 40.3 | CHX counter-2 inactive
CCCC(=O)Nc1cnc(NC(=O)c2cccc(F)c2)cc1C	Shiga toxin inh 66.8, LmPK inhibitor inconclusive | CHX counter-2 1.59µM
O=c1c2ccccc2sc2nc(C3CCCCC3)n(Cc3ccco3)c(=O)c12	Sm TGR inh 10µM, Shiga toxin inh 24.2 | CHX counter-2 inactive
Cc1ccc(NC(=S)c2nc3ccccc3s2)cc1	Shiga toxin inh 72.5 (no result: FBPA Giardia inh) | CHX counter-2 0.711µM
O=c1c2ccccc2nc(SCc2cccc(F)c2)n1Cc1ccco1	Shiga toxin inh 56.5 | CHX counter-2 inactive
O=C1CSC(c2cccs2)N1c1ccccc1 (stereo not drawn)	none
O=c1c(-c2cccs2)nc2cnc(N3CCNCC3)nc2n1Cc1cccs1	none (no result: Sm TGR inh, CHX counter-1, TbPYK inhibitor, Shiga toxin inh, LmPK inhibitor)
Cc1nn(C)c(NC(=O)c2ccccc2Cl)c1Cl	none
Cc1ccc(C)c(Cn2nnc(C(=O)NCc3ccccc3)c2N)c1	none (no result: CHX counter-1, Shiga toxin inh, FBPA Giardia inh, LmPK inhibitor)
CCOC(=O)C1(CCCc2ccccc2)CCN(C(=O)CCn2cncn2)CC1	Shiga toxin inh 39.3 | CHX counter-2 inactive
Cc1ccc(NC(=O)c2ccc(Cn3cc(Br)cn3)o2)cc1	Shiga toxin inh 38.3 | CHX counter-2 inactive
Cc1cc(NC(=O)c2cc(F)c(F)cc2Cl)no1	Shiga toxin inh 34.5 | CHX counter-2 inactive
O=C(/C=C/C#Cc1cccc(NS(=O)(=O)c2ccccc2)c1)NO	Shiga toxin inh 64.8 (no result: Sm TGR inh, TbPYK inhibitor, LmPK inhibitor) | CHX counter-2 inactive
CC(C)(C)OC(=O)N1CCN(C(=O)c2[nH]cnc2C(=O)Nc2ccon2)CC1	none (no result: CHX counter-1, Shiga toxin inh, FBPA Giardia inh, LmPK inhibitor)
CC[N+](CC)(CCO)CCCN1C(=O)C2CC=C(Cl)CC2C1=O (stereo not drawn)	Shiga toxin inh 142.6 | CHX counter-2 inactive
O=C(OCc1ccc(COC(=O)c2cccnc2Cl)cc1)c1cccnc1Cl	none
Cc1ccc2nc(NC(=O)c3ccccn3)sc2c1	FBPA Giardia inh inconclusive
CC(=O)CSc1nnc2cc(C)c3cc(C)cc(C)c3n12	none (no result: CHX counter-1, Shiga toxin inh, FBPA Giardia inh, LmPK inhibitor)
